Screening results from PubChem.
In the library only some 5.7% were active in any assay of this set; here they are far more common.
RORg inh – blocks mouse ROR gamma transcriptional activity. P51450. Drosophila S2 Gal4-RORgamma UAS-luciferase reporter, 20 h. Potency, µM (series often up to 53.6 µM), for the others: at the highest dose activity change, negative = inhibition, hits mostly inhibitors. 310,000 compounds, 5.4% hits; also: nearly all actives have a fitted effect of over 60% in size
Target sequence (P51450 whole entry, looked up, the tested form may be a part): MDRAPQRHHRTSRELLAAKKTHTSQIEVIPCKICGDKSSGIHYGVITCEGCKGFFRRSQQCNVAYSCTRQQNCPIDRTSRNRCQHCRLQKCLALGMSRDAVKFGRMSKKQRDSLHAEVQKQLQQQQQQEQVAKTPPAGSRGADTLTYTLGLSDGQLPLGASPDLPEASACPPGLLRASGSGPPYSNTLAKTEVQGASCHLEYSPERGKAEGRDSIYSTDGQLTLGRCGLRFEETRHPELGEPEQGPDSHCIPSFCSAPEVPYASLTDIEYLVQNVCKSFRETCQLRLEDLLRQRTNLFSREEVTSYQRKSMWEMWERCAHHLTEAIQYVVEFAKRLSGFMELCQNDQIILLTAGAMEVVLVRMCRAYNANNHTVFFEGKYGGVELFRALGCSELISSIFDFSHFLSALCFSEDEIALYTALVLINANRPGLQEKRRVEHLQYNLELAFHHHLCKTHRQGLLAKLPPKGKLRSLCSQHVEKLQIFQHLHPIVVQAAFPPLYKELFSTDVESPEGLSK
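Luminescence from a UAS-regulated Photinus luciferase reporter in stably transfected Drosophila Schneider cells is measured; decreased signal marks ROR gamma inhibition. Fusion expression is induced by 700 uM copper sulfate for 20 hr.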
NPSR antagonist – blocks cAMP signaling of the human neuropeptide S receptor. Potency, µM (doses to about 38.3 µM), inactives show top-dose activity change, negative = inhibition, hits mostly inhibitors. AID 1461. 220,000 compounds, 1% hits. CHO-NPSR cells, cAMP TR-FRET, antagonist mode; also: nearly all actives have a fitted effect of over 50% in size
B2AR arrestin – recruits beta-arrestin to the human beta2-adrenergic receptor; P07550; beta-arrestin recruitment to beta2AR, cell-based reporter; Potency, µM (highest dose often 46.1 µM), without a hit: top-dose activation, actives largely listed as activators; 330,000 compounds, 0.02% hits; AID 492947;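 also: 0% = DMSO controls and full agonism = EC100 isoproterenol or metaproterenol; nearly all actives have a fitted effect of over 65% in size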
VP16 counter – counter-screen for ROR gamma inhibitors: Gal4-VP16 reporter. Potency, µM (doses to about 53.6 µM), for inactives: top-dose activity, negative = inhibition, actives largely listed as inhibitors. Drosophila S2 Gal4-VP16 UAS-luciferase, luminescence, 20 h. 310,000 compounds, 3.5% hits;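 also: Gal4-VP16 expression switched on by copper sulfate through the metallothionein promoter; nearly all actives have a fitted effect of over 50% in size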
An asterisk follows results filed as active; ? = inconclusive; nt = not tested or not shown; [ ] = remark or other dose. Calls follow the shape of the dose curve; as a rule, active = well fitted curve in the direction sought with a large enough effect; inconclusive = small, poorly fitted or top-dose-only effect, or another doubt; inactive = no such curve, though single readings can be large; an effect the other way counts as inactive or inconclusive. Unless noted, % is scaled to controls: 0 for no effect and ±100 for the full control effect; potency is read from the fitted curve at half-maximal effect.

SMILES	RORg inh	NPSR antagonist	B2AR arrestin	VP16 counter
O=C(Nc1nccs1)c1cc2c(s1)CCCCC2	26%	?	0%	7.9µM*
O=c1cc(CN2CCOCC2)c2cc(Cl)ccc2o1	-16%	nt	0%	-4%
Cc1c(C(=O)Nc2ccc3c(c2)OCCO3)sc2ncnc(N3CCCCC3C)c12 (stereo not given)	?	nt	0%	25%
COC(=O)NC(c1cccc(C)c1)[C@]1(C(C)=O)CCOC1=O (stereo not given in full)	-8%[10 µM]	nt	nt	-7%[10 µM]
Nc1nc(-c2ccc(NC(=O)c3ccco3)cc2)cs1	10µM*	nt	0%	?
Clc1nc2ccccc2nc1Cl	2%	nt	nt	-6%
Cc1cc(C)nc(NS(=O)(=O)c2ccc(NC(=O)CSc3nc4ccccc4[nH]3)cc2)n1	23%	17%	0%	4µM*
COc1ncc2nc(C)c(=O)n(C)c2n1	-7%	nt	nt	-5%
CCOC(=O)c1cnc(-n2nc(C)cc2C)nc1Nc1ccc(OC)cc1	1.6µM*	?	0%	2.5µM*
COc1ccc(O)c(C(=O)CC(=O)c2ccccc2C)c1	20%	8%	0%	0.71µM*
Cc1cc(/C=N/n2c(COc3ccccc3C)nc3ccccc3c2=O)c(O)c([N+](=O)[O-])c1	14µM*	?	0%	35µM*
O=S(=O)(NCc1ccco1)c1ccc2c(c1)Cc1ccccc1-2	?	-9%[46.1 µM]	0%	8.9µM*
CCNC(=S)NNc1ccccc1	0.71µM*	-22%	?	4µM*
COc1ccc(C(=O)CN2C(=O)c3ccccc3S2(=O)=O)cc1	5.6µM*	-7%	0%	?
O=C(CSc1nc2ccccc2c(=O)n1CCCN1CCOCC1)NC12CC3CC(CC(C3)C1)C2	14µM*	-24%	0%	-16%
CC(C)(C)OC(=O)CNC(=O)c1nc[nH]c1C(=O)N1CCN(c2ccccc2)CC1	13µM*	nt	0%	-24%
Cc1cccc(N2C(=O)CC(Sc3nc(C)cc(C)n3)C2=O)c1 (stereo not given)	-2%	-9%[46.1 µM]	0%	3%
Cc1ccc([N+](=O)[O-])cc1NC(=S)NC(=O)c1cccnc1	13µM*	9%	0%	-24%
Cc1ccc(C(=O)N/N=C\c2ccc[nH]2)cn1	?	-9%[46.1 µM]	0%	-1%
O=C(C1CC1)N1CCc2cc(S(=O)(=O)NCCCN3CCCCC3)ccc21	-19%	nt	0%	-7%
CC1CC2=C(NC(=S)NC2c2cccc(F)c2)/C(=C/c2cccc(F)c2)C1 (stereo not given)	1µM*	-52%	0%	4.5µM*
Cc1nnc(C)n1/N=C/c1ccccc1	-10%	-6%[46.1 µM]	-1%	-4%
CCn1c([N+](=O)[O-])nc2c1c(=O)[nH]c(=O)n2C	0.56µM*	-40%	0%	18µM*
COc1ccc2c(-c3ccccc3)cc(SCC(=O)NC3CCS(=O)(=O)C3)nc2c1 (stereo not given)	11µM*	9%[46.1 µM]	0%	-6%
COc1ccc(CN(Cc2nc3ccccc3c(=O)[nH]2)C(=O)C(C)(C)C)cc1	13µM*	-7%[46.1 µM]	0%	-5%
SMILES	RORg inh	NPSR antagonist	B2AR arrestin	VP16 counter
COc1ccc(Nc2nc3c(c(=O)n(C)c(=O)n3C)n2CCO)cc1	21%	-25%[46.1 µM]	0%	1%
CCN(CC)CC#CCOC(=O)[C@@](O)(c1ccccc1)C1CCCCC1	-16%[16.9 µM]	nt	nt	-12%[17 µM]
CN(Cc1ccccc1)C1CCCN(C(=O)c2ccc(Cl)s2)C1 (stereo not given)	2%	nt	0%	-14%
Cc1ccc(/C=C2\CC(C)CC3=C2NC(=S)NC3c2ccc(C)cc2)cc1 (stereo not given)	3.2µM*	-10%	0%	?
COc1ccccc1OCC(=O)N/N=C/C=C/c1ccc([N+](=O)[O-])o1	11µM*	-11%	7%	10µM*
Cc1nnc(SCc2nnc(-c3cccs3)o2)n1Cc1ccccc1	-23%	3%	0%	-17%
CC[C@H](C)[C@H](NC(=O)[C@H](CCCNC(=N)N)NC(=O)[C@@H](NC(=O)[C@H](CCCNC(=N)N)NC(=O)[C@H](CCCCN)NC(=O)[C@H](CCCNC(=N)N)NC(=O)[C@@H](NC(=O)[C@H](CC(N)=O)NC(=O)[C@@H](N)CS)[C@@H](C)O)[C@@H](C)CC)C(=O)N[C@@H](CCC(N)=O)C(=O)N[C@@H](CCCNC(=N)N)C(=O)NCC(=O)N1CCC[C@H]1C(=O)NCC(=O)N[C@@H](CCCNC(=N)N)C(=O)N[C@@H](C)C(=O)N[C@@H](Cc1ccccc1)C(=O)N[C@H](C(=O)N[C@H](C(=O)N[C@H](C(=O)NCC(=O)N[C@@H](CCCCN)C(=O)O)[C@@H](C)CC)[C@@H](C)O)C(C)C	2%	nt	nt	-6%
CCOC(=O)N1CCC(N2C(=O)c3ccc(C(=O)Nc4cccc(OC)c4)cc3C2=O)CC1	-8%	nt	-1%	-25%
O=C(c1ccccn1)N1CCN(S(=O)(=O)c2ccccc2)CC1	-12%	4%	0%	0%
N=C1/C(=C\c2ccc(OCc3ccccc3)cc2)C(=O)N=C2SC(N3CCCC3)=NN12	-9%	21%	0%	4%
Clc1ccccc1-c1nnc(-c2cccnc2)o1	1%	nt	0%	-5%
CCc1ccc(OCc2ccccc2C(=O)Nc2ccc3nc(C)cc(N)c3c2)cc1	11µM*	nt	nt	?
COc1ccc(C2=NCCc3cc(OC)c(OC)cc32)cc1	-27%	29%	-1%	?
O=c1c(-c2cccs2)nc2cnc(N3CCOCC3)nc2n1-c1ccccc1	21%	nt	nt	-9%
CCOC(=O)N/N=C\c1ccc([N+](=O)[O-])o1	-19%	1%[46.1 µM]	-1%	-7%
CN(C)C(=S)NC(=O)c1cccc(Cl)c1	0.56µM*	-10%	0%	2µM*
CN(C)S(=O)(=O)c1cccc(-c2cn3cc(Cl)ccc3n2)c1	12%	-15%[46.1 µM]	0%	?
CCCCN=Cc1c(C)[nH]n(-c2ccccc2)c1=S	0.63µM*	-56%	8%	2.5µM*
CC(=O)N[C@@H](C=O)[C@@H](O)[C@H](O)[C@H](O)CO	-9%	nt	nt	5%
CCOC(=O)N1CCN(C(=O)c2ccc3c(=O)n(Cc4ccccc4)c(=S)[nH]c3c2)CC1	13µM*	-25%[46.1 µM]	0%	?
COc1ccccc1CNC(=O)CSc1nn2c(=O)c(C(C)(C)C)nnc2s1	10µM*	-24%	0%	?
Cc1cc(NC(=O)c2ccccc2)n(-c2nc3ccccc3[nH]2)n1	1µM*	-18%	0%	2.8µM*
COc1ccccc1NC(=S)NCC1CCC(CNC(=S)Nc2ccccc2OC)CC1 (stereo not given)	-28%	11%	-1%	-11%
O=C(Nc1ccccc1N1CCCC1)c1ccc([N+](=O)[O-])o1	2µM*	nt	0%	?
C[C@H](NC(=O)CNC(=O)[C@@H](NC(=O)[C@H](Cc1ccccc1)NC(=O)CNC(=O)CNC(=O)[C@@H](N)Cc1ccccc1)[C@@H](C)O)C(=O)N[C@@H](CCCN=C(N)N)C(=O)N[C@@H](CCCCN)C(=O)N[C@@H](CO)C(=O)N[C@@H](C)C(=O)N[C@@H](CCCN=C(N)N)C(=O)N[C@@H](CCCCN)C(N)=O	19%	nt	nt	-10%
O=C(Nc1ccc(C(F)(F)F)cc1)C1CCN(S(=O)(=O)c2ccc(N3CCCC3=O)cc2)CC1	-7%	nt	0%	3.5µM*
COc1ccc(-c2nc(=S)[nH][nH]2)cc1	10µM*	-7%[46.1 µM]	-1%	?
O=c1c2ccccc2nc(COc2ccccc2)n1/N=C/c1cc([N+](=O)[O-])ccc1O	5µM*	-2%	-2%	4µM*
N#Cc1c(-c2ccccc2)nc(SCC(=O)Nc2ccccc2)[nH]c1=O	32%	-32%	-1%	-5%
